Data published in PubChem BioAssay (EPA / NIEHS).
Results filed as inconclusive are left out. The source made the active and inactive calls. Rule for the calls, unless noted: active = hit-call score of the fitted dose curve at least 0.9, where 1 is the maximum; inconclusive = response in the unintended direction; inactive = score below 0.9.

Columns and labels:
[1] = ATG_TCF_b_cat_CIS: Attagene CIS-FACTORIAL HepG2 Assay for human T-Cell-Factor with beta-catenin (TCF/b-cat) (AID 2282965; active = hit-call score of the fitted dose curve at least 0.9, where 1 is the maximum; inactive = score below 0.9); conditions: HepG2 TCF/beta-catenin cis-reporter transcription, actives raise or lower the signal
In short: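 Endogenous transcription factor activity is captured through cis-promoter reporter constructs transiently introduced into human HepG2 liver cells. Induced reporter mRNA is measured after 24 h and fitted bidirectionally relative to DMSO.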

[2] = ATG_TAL_CIS: Attagene CIS-FACTORIAL HepG2 Assay for human TAL Basal Promoter (AID 2282966; active = hit-call score of the fitted dose curve at least 0.9, where 1 is the maximum; inactive = score below 0.9;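 note: background control endpoint measuring basal TAL promoter reporter mRNA not a specific factor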); conditions: HepG2 Attagene cis-factorial TAL promoter reporter; actives raise or lower the signal
In short: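 Steps: transfect HepG2 with multiple reporter transcription units; dose 24 h; isolate RNA, reverse-transcribe, PCR-amplify, label with 6-FAM, digest with HpaI; resolve by capillary electrophoresis. Bidirectional fitting against DMSO baseline.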

[3] = ATG_TGFb_CIS: Attagene CIS-FACTORIAL HepG2 Assay for human Transforming Growth Factor (TGF) (AID 2282967; active = hit-call score of the fitted dose curve at least 0.9, where 1 is the maximum; inactive = score below 0.9); conditions: HepG2 Attagene CIS TGFb reporter, mRNA transcription; actives raise or lower the signal
In short: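 Liver HepG2 line, cis-factorial reporter panel, 24 h dosing. Quantitation: RT-PCR products labeled with 6-FAM, cut with HpaI, resolved by capillary electrophoresis; DMSO-referenced bidirectional analysis.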

[4] = biological target: X-box-binding protein 1 (Homo sapiens) (UniProt P17861); assay: ATG_Xbp1_CIS: Attagene CIS-FACTORIAL HepG2 Assay for human X-box Binding Protein 1 (XBP1) (AID 2282972; active = hit-call score of the fitted dose curve at least 0.9, where 1 is the maximum; inactive = score below 0.9); conditions: HepG2 XBP1 cis-element reporter, Attagene multiplex; actives raise or lower the signal
In short: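 After a 24-hour chemical exposure of HepG2 cells carrying cis-regulated reporters, reporter mRNA levels are assessed. Quantification uses RT-PCR, 6-FAM labelling and capillary electrophoresis. Gain- or loss-of-signal is fitted against DMSO.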

[5] = ATG_M_19_TRANS: Attagene TRANS-FACTORIAL HepG2 Assay for M19 Transcription Factor (Internal Marker) (AID 2282974); conditions: HepG2 Attagene TRANS-FACTORIAL M19 internal marker reporter
In short: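 Background-control readout: after 24 h chemical exposure of transfected HepG2 carrying GAL4-driven reporter units, RNA was reverse-transcribed, amplified, fluorescently labeled and sized by capillary electrophoresis; gain-of-signal fit against DMSO.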

[6] = ATG_Hpa5_TRANS: Attagene TRANS-FACTORIAL HepG2 Assay for human GAL4-Hpa5 Hepatocyte Transcription Factor Basal Promoter (AID 2282975); conditions: HepG2 Attagene GAL4-Hpa5 transcription reporter;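 note: hits are increases in reporter mRNA over DMSO baseline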
In short: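 Basal-promoter GAL4 background control within the HepG2 trans-factorial panel of transiently transfected reporter units. Reporter mRNA is measured 24 h after dosing by RT-PCR and capillary electrophoresis, fitted for gain of signal versus DMSO.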

[7] = ATG_GAL4_TRANS: Attagene TRANS-FACTORIAL HepG2 Assay for GAL4 (Internal Marker) (AID 2282976); conditions: HepG2 Attagene TRANS GAL4 internal marker reporter
In short: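 Liver HepG2 line bearing multiplexed GAL4-UAS reporter constructs; 24 h chemical treatment. Transcripts were quantified as fluorescent fragments on capillary electrophoresis after RT-PCR and HpaI cut, with activity fitted upward from DMSO.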

[8] = biological target: Oxysterols receptor LXR-alpha (Homo sapiens) (UniProt Q13133); assay: ATG_LXRa_TRANS: Attagene TRANS-FACTORIAL HepG2 Assay for human Liver X Receptor alpha (LXRa) (AID 2282980); conditions: HepG2 Attagene TRANS reporter, LXRa transactivation
In short: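 In this multiplexed TRANS system, compounds act on HepG2 cells carrying GAL4-UAS reporter units and a receptor-GAL4 fusion for 24 h. Induced reporter RNA is amplified, fluorescently labelled and sized by capillary electrophoresis, with DMSO as baseline.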

[9] = biological target: Oxysterols receptor LXR-beta (Homo sapiens) (UniProt P55055); assay: ATG_LXRb_TRANS: Attagene TRANS-FACTORIAL HepG2 Assay for human Liver X Receptor beta (LXRb) (AID 2282981); conditions: HepG2 Attagene TRANS GAL4-LXRb reporter, mRNA
In short: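 Cells: HepG2, transiently transfected with GAL4-UAS reporter units plus LXRb-Gal4 fusion. Treatment: 24 h. Detection: reporter mRNA by RT-PCR, 6-FAM labelling, HpaI digestion, capillary electrophoresis.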

[10] = ATG_M_06_TRANS: Attagene TRANS-FACTORIAL HepG2 Assay for M06 Transcription Factor (Internal Marker) (AID 2282983); conditions: HepG2 Attagene TRANS M06 internal marker reporter;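 note: reporter transcript level by RT-PCR then capillary electrophoresis fluorescence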
In short: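 Internal-marker background readout from a multiplexed TRANS reporter system in HepG2; 24 h dosing; mRNA induction quantified by RT-PCR plus capillary electrophoresis fluorescence; DMSO as negative control and baseline.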

[11] = ATG_M_32_TRANS: Attagene TRANS-FACTORIAL HepG2 Assay for M32 Transcription Factor (Internal Marker) (AID 2282984); conditions: HepG2 Attagene TRANS M32 internal marker reporter
In short: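 Using transiently transfected HepG2 cells exposed to test chemicals for 24 h, reporter transcripts are converted to labelled cDNA fragments and quantified by capillary electrophoresis. DMSO defines the activity baseline.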

[12] = biological target: Nuclear receptor subfamily 4 group A member 2 (Homo sapiens) (UniProt P43354); assay: ATG_NURR1_TRANS: Attagene TRANS-FACTORIAL HepG2 Assay for human Nuclear Receptor Related Protein 1 (NURR1) (AID 2282985); conditions: HepG2 Attagene TRANS reporter, mRNA readout
In short: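 Cells: HepG2, transiently transfected. Exposure: 24 h. Detection: fluorescence of labelled RT-PCR products separated by capillary electrophoresis; upward fit versus DMSO.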

[13] = biological target: Transcriptional activator Myb (Homo sapiens) (UniProt P10242); assay: ATG_Myb_CIS: Attagene CIS-FACTORIAL HepG2 Assay for human Myeloblastosis (Myb) Proto-Oncogene Transcription Factor (AID 2282986; active = hit-call score of the fitted dose curve at least 0.9, where 1 is the maximum; inactive = score below 0.9); conditions: HepG2 Attagene CIS-FACTORIAL Myb reporter transcription; actives raise or lower the signal
In short: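 Reporter mRNA is quantified by RT-PCR and capillary electrophoresis 24 h after dosing HepG2 cells transfected with cis-regulated reporter units, which track endogenous transcription factor activity. Gain and loss of signal are fitted versus DMSO baseline.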

[14] = biological target: Nuclear respiratory factor 1 (Homo sapiens) (UniProt Q16656); assay: ATG_NRF1_CIS: Attagene CIS-FACTORIAL HepG2 Assay for human Nuclear Respiratory Factor 1 (NRF1) Orphan Gene (AID 2282987; active = hit-call score of the fitted dose curve at least 0.9, where 1 is the maximum; inactive = score below 0.9); conditions: HepG2 NRF1 cis-element reporter, Attagene multiplex; actives raise or lower the signal
In short: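 Endogenous NRF1-driven reporter transcription in transfected HepG2 cells after 24 h treatment. Readout: RT-PCR products, 6-FAM labelled and resolved by capillary electrophoresis; changes fitted both directions relative to DMSO.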

[15] = ATG_VDRE_CIS: Attagene CIS-FACTORIAL HepG2 Assay for human Vitamin D Receptor Element (VDRE) (AID 2282968; active = hit-call score of the fitted dose curve at least 0.9, where 1 is the maximum; inactive = score below 0.9); conditions: HepG2 VDRE cis-reporter transcription, actives raise or lower the signal
In short: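 In transiently transfected HepG2 liver cells, gain or loss of reporter mRNA after 24 h exposure is scored relative to DMSO, using fluorescence detection by capillary electrophoresis of RT-PCR products.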

[16] = biological target: Nuclear receptor subfamily 1 group I member 3 (Homo sapiens) (UniProt Q14994); assay: ATG_CAR_TRANS: Attagene TRANS-FACTORIAL HepG2 Assay for human Constitutive Androstane Receptor (CAR) (AID 2282969); conditions: HepG2 Attagene TRANS-FACTORIAL CAR reporter;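 note: activators raise reporter mRNA above DMSO so AC50 marks induction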
In short: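 Readout is reporter mRNA induction, quantified by fluorescent primer extension and capillary electrophoresis after RT-PCR. Cells were HepG2 transiently carrying chimeric NR-Gal4 constructs with GAL4-UAS reporters, treated for 24 h; activity scored upward from DMSO.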

[17] = biological target: Androgen receptor (Homo sapiens) (UniProt P10275); assay: ATG_AR_TRANS: Attagene TRANS-FACTORIAL HepG2 Assay for human Androgen Receptor (AR) (AID 2282973); conditions: HepG2 Attagene TRANS-FACTORIAL AR reporter transcription
In short: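 Chimeric nuclear receptor–Gal4 activity was assessed in human HepG2 hepatocytes after 24 h chemical dosing. Induced reporter mRNA was detected via labelled RT-PCR fragments on capillary electrophoresis, and gain of signal was analysed against DMSO.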

[18] = biological target: Bile acid receptor (Homo sapiens) (UniProt Q96RI1); assay: ATG_FXR_TRANS: Attagene TRANS-FACTORIAL HepG2 Assay for Farnesoid X Receptor (FXR) (AID 2282979); conditions: HepG2 Attagene TRANS FXR-GAL4 reporter transcription;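 note: hits raise reporter mRNA above DMSO so AC50 marks FXR activation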
In short: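 After 24 h chemical treatment of transfected HepG2 cells, GAL4-UAS reporter transcripts driven by an exogenous FXR-GAL4 fusion were measured by RT-PCR and capillary electrophoresis. Increases over DMSO were fitted.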

[19] = biological target: Estrogen receptor (Homo sapiens) (UniProt P03372); assay: ATG_ERa_TRANS: Attagene TRANS-FACTORIAL HepG2 Assay for human Estrogen Receptor alpha (ERa) (AID 2282970); conditions: HepG2 Attagene TRANS ERa GAL4 reporter, mRNA
In short: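 Multiplexed cell-based reporter format in HepG2: chimeric ERa-Gal4 protein drives GAL4-UAS reporter transcription. Fluorescent reporter mRNA quantified by capillary electrophoresis 24 hours after dosing; endpoint fitted as signal gain against DMSO.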

Androgen receptor (Homo sapiens), sequence (P10275 whole entry, looked up, the tested form may be a part): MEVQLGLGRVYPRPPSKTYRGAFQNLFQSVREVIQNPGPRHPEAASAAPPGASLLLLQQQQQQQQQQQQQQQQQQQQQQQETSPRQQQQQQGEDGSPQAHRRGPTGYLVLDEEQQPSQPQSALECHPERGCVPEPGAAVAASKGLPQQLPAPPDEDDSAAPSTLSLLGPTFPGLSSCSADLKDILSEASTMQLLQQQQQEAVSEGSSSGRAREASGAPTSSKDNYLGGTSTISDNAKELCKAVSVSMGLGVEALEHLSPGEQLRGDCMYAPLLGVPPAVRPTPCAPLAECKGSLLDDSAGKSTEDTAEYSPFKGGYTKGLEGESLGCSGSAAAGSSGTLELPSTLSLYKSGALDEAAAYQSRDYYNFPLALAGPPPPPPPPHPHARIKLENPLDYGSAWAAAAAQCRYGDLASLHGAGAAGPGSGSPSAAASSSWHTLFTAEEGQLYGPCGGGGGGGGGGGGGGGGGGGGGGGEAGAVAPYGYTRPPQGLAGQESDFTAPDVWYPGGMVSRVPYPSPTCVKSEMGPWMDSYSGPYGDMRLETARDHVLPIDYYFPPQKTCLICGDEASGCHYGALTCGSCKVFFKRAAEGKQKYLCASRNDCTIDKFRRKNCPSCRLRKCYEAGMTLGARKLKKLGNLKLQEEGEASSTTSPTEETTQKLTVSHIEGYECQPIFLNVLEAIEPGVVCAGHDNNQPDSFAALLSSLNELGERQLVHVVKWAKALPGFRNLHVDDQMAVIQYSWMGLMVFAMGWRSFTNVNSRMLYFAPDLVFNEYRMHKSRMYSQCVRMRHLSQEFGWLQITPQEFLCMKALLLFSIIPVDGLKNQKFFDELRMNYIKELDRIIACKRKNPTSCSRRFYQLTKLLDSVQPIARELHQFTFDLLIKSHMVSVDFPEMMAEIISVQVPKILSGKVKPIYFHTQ
Oxysterols receptor LXR-alpha (Homo sapiens), sequence (Q13133 whole entry, looked up, the tested form may be a part): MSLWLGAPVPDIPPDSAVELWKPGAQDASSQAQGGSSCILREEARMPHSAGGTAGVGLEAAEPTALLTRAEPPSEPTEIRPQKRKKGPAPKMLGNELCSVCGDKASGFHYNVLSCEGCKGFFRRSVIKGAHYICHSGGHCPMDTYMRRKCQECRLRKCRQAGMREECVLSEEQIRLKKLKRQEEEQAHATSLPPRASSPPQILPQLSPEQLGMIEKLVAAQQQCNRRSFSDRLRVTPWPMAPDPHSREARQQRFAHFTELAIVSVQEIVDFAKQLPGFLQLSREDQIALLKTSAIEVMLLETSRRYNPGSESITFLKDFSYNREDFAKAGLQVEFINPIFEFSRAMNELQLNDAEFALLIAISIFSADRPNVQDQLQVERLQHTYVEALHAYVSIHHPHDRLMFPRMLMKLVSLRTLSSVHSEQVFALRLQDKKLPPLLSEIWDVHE
Transcriptional activator Myb (Homo sapiens), sequence (P10242 whole entry, looked up): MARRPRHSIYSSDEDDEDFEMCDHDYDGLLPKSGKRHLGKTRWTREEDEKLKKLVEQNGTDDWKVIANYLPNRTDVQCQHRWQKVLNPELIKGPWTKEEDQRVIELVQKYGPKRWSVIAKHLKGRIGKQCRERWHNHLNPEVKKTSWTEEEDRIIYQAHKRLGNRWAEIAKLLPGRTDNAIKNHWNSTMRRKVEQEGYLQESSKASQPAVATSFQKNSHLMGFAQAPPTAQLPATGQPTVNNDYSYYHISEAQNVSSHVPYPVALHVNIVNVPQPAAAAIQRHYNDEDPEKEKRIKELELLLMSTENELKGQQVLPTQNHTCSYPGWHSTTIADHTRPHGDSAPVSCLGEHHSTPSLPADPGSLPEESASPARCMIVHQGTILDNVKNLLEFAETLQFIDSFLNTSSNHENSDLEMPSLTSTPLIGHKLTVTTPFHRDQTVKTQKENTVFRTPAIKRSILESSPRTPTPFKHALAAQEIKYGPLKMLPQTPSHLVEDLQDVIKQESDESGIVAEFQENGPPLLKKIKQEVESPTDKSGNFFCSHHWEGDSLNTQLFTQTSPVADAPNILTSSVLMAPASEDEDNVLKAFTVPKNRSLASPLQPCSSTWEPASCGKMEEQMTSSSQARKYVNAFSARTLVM
Nuclear receptor subfamily 1 group I member 3 (Homo sapiens), sequence (Q14994 whole entry, looked up, the tested form may be a part): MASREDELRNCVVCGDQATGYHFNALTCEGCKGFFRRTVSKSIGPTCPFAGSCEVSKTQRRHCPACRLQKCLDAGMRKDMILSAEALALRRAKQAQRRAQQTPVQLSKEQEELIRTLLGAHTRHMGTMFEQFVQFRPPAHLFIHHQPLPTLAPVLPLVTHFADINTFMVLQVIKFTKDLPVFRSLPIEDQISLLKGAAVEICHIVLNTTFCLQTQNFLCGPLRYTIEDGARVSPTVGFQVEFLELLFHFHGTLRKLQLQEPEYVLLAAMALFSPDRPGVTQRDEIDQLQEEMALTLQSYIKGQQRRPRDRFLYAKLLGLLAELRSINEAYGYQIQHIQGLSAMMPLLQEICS
X-box-binding protein 1 (Homo sapiens), sequence (P17861 whole entry, looked up): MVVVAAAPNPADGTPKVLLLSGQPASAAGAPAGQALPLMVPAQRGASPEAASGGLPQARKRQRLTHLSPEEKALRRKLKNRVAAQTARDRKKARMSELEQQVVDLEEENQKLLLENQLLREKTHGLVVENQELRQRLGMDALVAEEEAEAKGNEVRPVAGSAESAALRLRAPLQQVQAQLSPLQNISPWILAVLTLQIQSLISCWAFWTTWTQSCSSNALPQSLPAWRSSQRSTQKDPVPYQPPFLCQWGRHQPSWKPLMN
Nuclear receptor subfamily 4 group A member 2 (Homo sapiens), sequence (P43354 whole entry, looked up): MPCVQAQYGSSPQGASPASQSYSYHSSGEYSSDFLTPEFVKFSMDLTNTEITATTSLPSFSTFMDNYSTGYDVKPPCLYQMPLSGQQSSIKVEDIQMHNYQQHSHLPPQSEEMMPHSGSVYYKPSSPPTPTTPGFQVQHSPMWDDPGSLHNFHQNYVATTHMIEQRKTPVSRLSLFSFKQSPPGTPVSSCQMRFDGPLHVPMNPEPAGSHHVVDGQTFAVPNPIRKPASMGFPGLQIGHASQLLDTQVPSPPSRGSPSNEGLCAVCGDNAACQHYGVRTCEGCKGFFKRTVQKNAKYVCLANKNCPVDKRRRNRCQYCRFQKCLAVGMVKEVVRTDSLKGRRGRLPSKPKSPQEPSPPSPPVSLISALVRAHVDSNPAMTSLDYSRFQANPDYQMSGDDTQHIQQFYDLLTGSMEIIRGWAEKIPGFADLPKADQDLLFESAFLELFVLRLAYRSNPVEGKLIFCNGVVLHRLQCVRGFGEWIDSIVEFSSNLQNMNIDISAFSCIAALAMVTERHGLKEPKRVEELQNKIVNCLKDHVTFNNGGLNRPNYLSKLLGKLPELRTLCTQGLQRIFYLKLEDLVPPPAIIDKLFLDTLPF
Oxysterols receptor LXR-beta (Homo sapiens), sequence (P55055 whole entry, looked up, the tested form may be a part): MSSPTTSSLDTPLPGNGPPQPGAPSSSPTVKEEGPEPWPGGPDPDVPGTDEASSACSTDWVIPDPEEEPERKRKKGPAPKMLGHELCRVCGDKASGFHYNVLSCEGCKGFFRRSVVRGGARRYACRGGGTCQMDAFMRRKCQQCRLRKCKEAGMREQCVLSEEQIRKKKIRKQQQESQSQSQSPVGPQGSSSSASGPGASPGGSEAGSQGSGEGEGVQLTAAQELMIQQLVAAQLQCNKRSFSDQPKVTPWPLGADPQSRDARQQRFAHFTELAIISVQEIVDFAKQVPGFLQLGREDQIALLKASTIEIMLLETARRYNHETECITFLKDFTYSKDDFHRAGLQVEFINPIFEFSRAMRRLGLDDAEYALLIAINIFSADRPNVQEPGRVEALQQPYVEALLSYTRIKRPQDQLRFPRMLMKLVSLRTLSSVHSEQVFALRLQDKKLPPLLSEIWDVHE
Nuclear respiratory factor 1 (Homo sapiens), sequence (Q16656 whole entry, looked up): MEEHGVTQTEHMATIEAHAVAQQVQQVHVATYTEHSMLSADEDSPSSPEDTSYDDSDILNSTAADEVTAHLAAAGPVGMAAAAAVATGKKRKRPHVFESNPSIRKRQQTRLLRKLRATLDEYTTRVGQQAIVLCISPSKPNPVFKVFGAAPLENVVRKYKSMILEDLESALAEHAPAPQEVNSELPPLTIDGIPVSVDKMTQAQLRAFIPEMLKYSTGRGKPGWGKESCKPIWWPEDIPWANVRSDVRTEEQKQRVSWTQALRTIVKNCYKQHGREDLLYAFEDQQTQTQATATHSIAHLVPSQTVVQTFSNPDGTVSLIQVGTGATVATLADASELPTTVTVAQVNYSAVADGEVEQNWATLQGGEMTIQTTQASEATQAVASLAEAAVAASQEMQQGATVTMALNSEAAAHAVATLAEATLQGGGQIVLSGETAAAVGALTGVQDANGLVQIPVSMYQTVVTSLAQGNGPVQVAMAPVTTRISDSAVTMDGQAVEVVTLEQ
Estrogen receptor (Homo sapiens), sequence (P03372 whole entry, looked up, the tested form may be a part): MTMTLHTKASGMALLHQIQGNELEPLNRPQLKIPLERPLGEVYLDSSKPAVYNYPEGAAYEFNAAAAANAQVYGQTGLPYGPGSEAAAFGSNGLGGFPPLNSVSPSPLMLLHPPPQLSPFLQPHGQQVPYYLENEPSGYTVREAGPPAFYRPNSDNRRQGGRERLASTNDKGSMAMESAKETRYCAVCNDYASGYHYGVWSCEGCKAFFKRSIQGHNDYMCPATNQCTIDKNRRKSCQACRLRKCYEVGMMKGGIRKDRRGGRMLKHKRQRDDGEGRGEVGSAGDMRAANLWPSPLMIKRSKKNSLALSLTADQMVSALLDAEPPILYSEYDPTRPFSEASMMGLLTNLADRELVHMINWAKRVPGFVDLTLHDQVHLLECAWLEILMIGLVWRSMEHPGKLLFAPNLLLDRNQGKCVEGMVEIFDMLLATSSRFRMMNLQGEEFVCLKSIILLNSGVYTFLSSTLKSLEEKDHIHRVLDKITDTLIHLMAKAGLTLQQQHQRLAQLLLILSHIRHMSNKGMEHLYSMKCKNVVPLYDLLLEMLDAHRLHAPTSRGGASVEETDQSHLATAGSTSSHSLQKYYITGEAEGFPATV

## CC(C)NC(=O)N1CC(=O)N(c2cc(Cl)cc(Cl)c2)C1=O
[1]
  outcome: inactive
[2]
  outcome: inactive
[3]
  outcome: inactive
[4]
  outcome: inactive
[5]
  outcome: inactive
[6]
  outcome: inactive
[7]
  outcome: inactive
[8]
  outcome: inactive
[9]
  outcome: inactive
[10]
  outcome: inactive
[11]
  outcome: inactive
[12]
  outcome: inactive
[13]
  outcome: inactive
[14]
  outcome: inactive

## CS(=O)(=O)c1cc(C(F)(F)F)ccc1C(=O)c1cnoc1C1CC1
[1]
  outcome: inactive
[2]
  outcome: inactive
[3]
  outcome: inactive
[15]
  outcome: inactive
[16]
  outcome: inactive
[4]
  outcome: inactive
[5]
  outcome: inactive
[6]
  outcome: inactive
[8]
  outcome: inactive
[9]
  outcome: inactive
[11]
  outcome: inactive
[13]
  outcome: inactive
[14]
  outcome: inactive

## COCc1cnc(C2=NC(C)(C(C)C)C(=O)N2)c(C(=O)O)c1 (configuration not stated)
[1]
  outcome: inactive
[2]
  outcome: inactive
[3]
  outcome: inactive
[15]
  outcome: inactive
[16]
  outcome: inactive
[4]
  outcome: inactive
[17]
  outcome: inactive
[6]
  outcome: inactive
[18]
  outcome: inactive
[9]
  outcome: inactive
[10]
  outcome: inactive
[11]
  outcome: inactive
[12]
  outcome: inactive
[13]
  outcome: inactive
[14]
  outcome: inactive

## CCOc1nc(C(Cl)(Cl)Cl)ns1
[1]
  outcome: inactive
[2]
  outcome: inactive
[3]
  outcome: inactive
[15]
  outcome: inactive
[16]
  outcome: inactive
[19]
  outcome: inactive
[4]
  outcome: inactive
[5]
  outcome: inactive
[8]
  outcome: inactive
[9]
  outcome: inactive
[14]
  outcome: inactive

## Nc1c(Cl)c(F)nc(OCC(=O)O)c1Cl
[1]
  outcome: inactive
[2]
  outcome: inactive
[3]
  outcome: inactive
[15]
  outcome: inactive
[19]
  outcome: inactive
[4]
  outcome: inactive
[17]
  outcome: inactive
[9]
  outcome: inactive
[10]
  outcome: inactive
[12]
  outcome: inactive
[14]
  outcome: inactive

## CC1(C)C(C=C(Cl)Cl)C1C(=O)OC(C#N)c1cccc(Oc2ccccc2)c1 (configuration not stated)
[1]
  outcome: inactive
[2]
  outcome: inactive
[3]
  outcome: inactive
[15]
  AC50: 4.91 µM (active)
[16]
  outcome: inactive
[19]
  AC50: 19.7 µM (active)
[4]
  outcome: inactive
[5]
  outcome: inactive
[6]
  outcome: inactive
[7]
  outcome: inactive
[10]
  outcome: inactive
[11]
  outcome: inactive
[12]
  outcome: inactive
[13]
  outcome: inactive
[14]
  outcome: inactive

## CC(C)N1C(=O)c2ccccc2NS1(=O)=O
[1]
  outcome: inactive
[2]
  outcome: inactive
[3]
  outcome: inactive
[15]
  AC50: 14.9 µM (active)
[19]
  outcome: inactive
[4]
  outcome: inactive
[6]
  outcome: inactive
[8]
  AC50: 50 µM (active)
[9]
  AC50: 50 µM (active)
[10]
  outcome: inactive
[11]
  outcome: inactive
[13]
  outcome: inactive
[14]
  outcome: inactive

## CC(C)N1C(=O)N(c2ccccc2)CSC1=NC(C)(C)C
[2]
  outcome: inactive
[3]
  outcome: inactive
[15]
  outcome: inactive
[16]
  outcome: inactive
[19]
  outcome: inactive
[4]
  outcome: inactive
[17]
  outcome: inactive
[5]
  outcome: inactive
[6]
  outcome: inactive
[11]
  outcome: inactive
[13]
  outcome: inactive
[14]
  outcome: inactive

## CCC(C)n1c(=O)[nH]c(C)c(Br)c1=O (configuration not stated)
[1]
  outcome: inactive
[2]
  outcome: inactive
[3]
  outcome: inactive
[15]
  outcome: inactive
[16]
  outcome: inactive
[19]
  outcome: inactive
[4]
  outcome: inactive
[5]
  outcome: inactive
[18]
  outcome: inactive
[9]
  outcome: inactive
[12]
  outcome: inactive
[13]
  outcome: inactive
[14]
  outcome: inactive
